Source: PubChem
Pf growth 48h – Primary qHTS for delayed death inhibitors of the malarial parasite plastid, 48 hour incubation; P. falciparum luciferase growth in erythrocytes, 48 h; hit rate 5.9% among 310,000; Potency, µM (doses to about 28.7 µM), actives largely listed as inhibitors
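Luciferase-expressing P. falciparum in infected erythrocytes (2% hematocrit, 0.1% parasitemia final) in RPMI 1640/0.5% Albumax were exposed to compound for 48 hours at 37 C, 5% CO2; growth read as luminescence.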
Pf growth 96h – Primary qHTS for delayed death inhibitors of the malarial parasite plastid, 96 hour incubation; hit rate 6.9% among 320,000; Potency, µM (highest dose often 28.7 µM), usual class: inhibitors; P. falciparum luciferase reporter growth, 96 h
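Erythrocytes infected with luciferase-expressing P. falciparum were dispensed at 2% hematocrit and 0.05% parasitemia (final), then incubated with compounds 96 hours at 37 C in 5% CO2. Luminescence after detection reagent addition reported growth.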
AMA1 RON2 block – qHTS for Inhibitors of AMA1-RON; Towards Development of Antimalarial Drug Lead: Primary Screen | Plasmodium falciparum AMA1 (3D7) - RON2 peptide interaction | AlphaScreen AMA1-biotinylated RON2 peptide binding | Potency, µM (top dose mostly 58.2 µM), most hits filed as inhibitors | hit rate 0.2% among 360,000; also: nearly all actives have a fitted effect of over 45% in size
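AMA1 (3D7) with his tag at 25 nM final met compounds first, then biotinylated RON2 peptide at 25 nM; detection used donor plus acceptor beads, 10 µg/mL apiece, read by AlphaScreen after 30 min at room temperature.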
HCV inhibitor – qHTS Assay for Inhibitors of Hepatitis C Virus (HCV) | hit rate 3.4% among 340,000 | Huh7.5.1 HCVcc-Cre infection, luciferase reporter, 44 h | Potency, µM (highest dose often 41.8 µM), actives largely listed as inhibitors
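Infectious HCV cell culture screen: compound-treated cells (1,000/well, pre-plated 4 h) are infected with HCVcc-Cre at roughly 0.5 moi and grown 44 h. Infection is quantified by luciferase signal after 15 min substrate incubation at room temperature.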
A number is an active result; i = inactive; ? = inconclusive; nt = no result given; [ ] = remark or other dose. Compounds with a hit are over-represented: about 11% of the library has one in this group of screens. Calls follow the shape of the dose curve; as a rule, active = well fitted curve in the direction sought with a large enough effect; inconclusive = small, poorly fitted or top-dose-only effect, or another doubt; inactive = no such curve, though single readings can be large; an effect the other way counts as inactive or inconclusive.

SMILES	Pf growth 48h	Pf growth 96h	AMA1 RON2 block	HCV inhibitor
COc1cccc(C=NCCCN=Cc2cccc(OC)c2O)c1O	?	i	i	i
CCCN(C)C[C@H]1OCc2cnnn2CCCC(=O)N([C@H](C)CO)C[C@@H]1C	nt	nt	i	nt
CCc1nc2ccc(C(=O)NCCc3ccccn3)cn2c1N(C)CCC(C)C	nt	nt	i	nt
Cc1cc(C)nc(SCC(=O)NCC2COc3ccccc3O2)n1 (stereo not drawn)	i	i	i	i
Cn1c2ccccc2c2c(C(=O)NCC3CCCO3)cn(C3CCCC3)c(=O)c21 (stereo not drawn)	?	4.15µM	i	?
O=C(NNC(=O)c1ccco1)c1cccc([N+](=O)[O-])c1	i	i	i	i
CCOc1ccc(OCc2cccc(C(=O)Nc3ccc(CN4CCCCC4)cc3)c2)cc1	?	?	i	?
Cc1ccc(OCCCC(=O)Nc2cc(S(=O)(=O)N3CCOCC3)ccc2N2CCOCC2)cc1	10.4µM	i	i	i
CCCC(NC(=S)NCC1CCCO1)C12CC3CC(CC(C3)C1)C2 (stereo not drawn)	2.6µM	i	i	11µM
CC(C)Oc1ccccc1/C=N/Nc1ccccc1[N+](=O)[O-]	?	8.3µM	7.1µM	?
COc1cccc(CN2CCN(CCCc3ccccc3)C(CCO)C2)c1O (stereo not drawn)	i	7.38µM	i	i
Cc1ccc(NC(=O)/C=C/C(=O)O)c(NC(=O)c2ccccc2)c1	i	i	i	i
O=C(CN1CCCCCCC1)Nc1cccc(Cl)c1Cl	i	i	i	i
CCc1cccc(CC)c1-n1c(SCC(=O)N2CCc3ccccc3C2)nnc1-c1cccnc1	11.7µM	6.57µM	i[11.6 µM]	?
Cc1ccc(/C(=N/Nc2nc3ccccc3s2)C2=C(O)c3ccccc3C2=O)cc1	i	i	i	i
O=C(CC1C(=O)NCCN1Cc1c(F)cccc1Cl)NCCCN1CCCC1=O (stereo not drawn)	i	?	i	i
COC(=O)C1=C(C(=O)OC)[C@@H]2N(C)c3ccccc3[C@@]23C[C@@H](C(=O)OC)N(C(=O)CC(C)C)C3=N1	?	?	i	i
Cc1[nH]c2ccccc2c1/C=N/NC(=S)NC(C)C	i	?	i	10µM
c1ccc(-c2cc3c(N4CCCC4)ncnc3s2)cc1	i	i	i	10µM
Cc1ccc(-c2cc(-c3ccc(C)cc3)[n+](-c3ccc(C(=O)O)cc3)c(-c3ccc(C)cc3)c2)cc1	nt	?	i	i
CN(C)S(=O)(=O)c1cccc(NC(=O)c2cccc(S(=O)(=O)N3CCCCC3)c2)c1	?	?	i	?
CCN(CC(=O)Nc1c(C(=O)OC)[nH]c2ccc(Cl)cc12)c1ccc2c(c1)OCO2	13.1µM	?	i	11.2µM
CCOC(=O)c1[nH]c2ccc(Cl)cc2c1NC(=O)/C=C/c1ccc2c(c1)OCO2	i	i	i	i
COc1ccc(O)c(CNn2c(-c3ccc(Br)cc3)nc3ccccc3c2=O)c1	9.28µM	i	i	i
COc1cc2c(cc1OC)-c1c(OC)c(OC)cc3c1[C@H](C2)N(C)CC3	?	3.7µM	i	i
SMILES	Pf growth 48h	Pf growth 96h	AMA1 RON2 block	HCV inhibitor
Cc1ccc2[nH]c3c(c2c1)CN(C(=O)CN1CCCc2ccccc21)CC3	4.15µM	4.65µM	i	?
CN(Cc1nc2ccccc2c(=O)[nH]1)C(=O)c1ccc(S(=O)(=O)N(C)C)cc1	nt	?	i	i
O=C(Nc1ncccc1O)c1ccc(S(=O)(=O)NCc2ccco2)cc1	nt	nt	i	nt
CC(C)N1CCN(Cc2cnc(N3CCCC3)s2)CC1CCO (stereo not drawn)	i	9.28µM	i	i
CCN(CC)S(=O)(=O)c1ccc(N2CCN(C)CC2)c(NC(=O)COc2ccc(F)cc2Cl)c1	10.4µM	?	?	?
Cc1ccc(-c2c[n+](CC(=O)c3cccs3)c3n2CCC3)cc1	2.3µM	4.1µM	?	i
O=C(Nc1ccc(Oc2ccc3ccccc3c2)cc1)c1ccco1	2.1µM	nt	i	?
O=C(CNC(=O)c1cccc(Cl)c1)NCCCSc1ccccc1	i	i	i	i
CN(C(=O)c1c[nH]c(=O)cc1C(F)(F)F)c1ccc(Cl)c(Cl)c1	11.7µM	i	i	i
O=C(CCl)N=c1sccn1Cc1ccc(Cl)cc1Cl	?	11.7µM	i	0.562µM
O=C(NCCc1nc2ccccc2[nH]1)c1cc([N+](=O)[O-])cc([N+](=O)[O-])c1	4.65µM	?	i	i
OCCC1CN(CCCc2ccccc2)CCN1CCc1ccccc1 (stereo not drawn)	?	10.4µM	i	i
COc1ccc(F)cc1S(=O)(=O)Nc1cc2c3c(c1)CCN3C(=O)CC2	i	i	i	i
CC1(C)O[C@H]2C[C@@H]3[C@H]4CCC5=CC(=O)C=C[C@]5(C)[C@@]4(F)[C@@H](O)C[C@]3(C)[C@]2(C(=O)CO)O1	?	9.5µM	nt	nt
NC(=O)C1CCCN(Cc2ccc3ccccc3c2)C1 (stereo not drawn)	?	2.62µM	i	i
CCN(CC)c1ccc(C(NC(=O)C(C)C)c2ccc3cccnc3c2O)cc1 (stereo not drawn)	nt	nt	i	nt
COC(=O)C1=C(c2ccc(Cl)c(C(F)(F)F)c2)C[C@@H]2CC[C@H]1N2C(=O)NCc1ccco1	?	8.28µM	i	i
CCCCNc1nc(-c2ccccc2)nc(-n2ccnc2)n1	nt	i	i	3.55µM
CCCNC(=O)c1c(N)n(Cc2ccc3c(c2)OCO3)c2nc3ccccc3nc12	?	i[5.75 µM]	i	i
CN1CCN(CCCNC(=O)c2cn(C3CCCCC3)c(=O)c3c2c2ccccc2n3C)CC1	nt	i	i	i
N#Cc1nc(-c2cccs2)oc1NCc1ccc2c(c1)OCO2	i	i	i	i
CCN(CC)CCn1c(SCC(=O)Nc2ccc(F)cc2)nc2c(sc3ccccc32)c1=O	9.28µM	?	nt	nt
Cc1cc(C)nc(SCC(=O)Nc2ccc(S(=O)(=O)NC(C)(C)C)cc2)n1	nt	i	i	11.2µM
CCN(CC(=O)NC(C)(C)C)C(=O)c1ccccc1SCC(=O)NC1CCCCCCC1	10µM	?	i	nt
O=C(Nc1cccc(-c2nc3ccccc3s2)c1)c1cc(-n2cnnc2)ccc1Cl	i	i	i	13µM
SMILES	Pf growth 48h	Pf growth 96h	AMA1 RON2 block	HCV inhibitor
COc1ccc(CCNC(=O)COC(=O)c2ccc(C)s2)cc1OC	i	?	i	i
O=[N+]([O-])c1ccccc1Nc1ccccc1	i	i	10µM	i
Cc1nc(N2CCOCC2)c2cc(-c3ccccc3)sc2n1	nt	?	i	?
COc1ccccc1N=Nc1nc(-c2ccccc2)c(-c2ccccc2)[nH]1	i	2.3µM	35µM	11µM
COC(=O)C1=C(c2ccc3ccccc3c2)C[C@@H]2CC[C@H]1N2C(=O)NCc1ccco1	?	?	i	i
COc1cc(-c2noc(C)c2C#Cc2ccccn2)cc(OC)c1OC	i	?	i	?
Cc1ccsc1/C=C1\CCc2ccccc2C1=O	nt	10µM	i	i
O=C(Cn1cnc2c(nnn2Cc2ccc(F)cc2)c1=O)NCc1ccccc1	9.28µM	i	i	i
CN(CC(=O)NCCC1=CCCCC1)S(=O)(=O)c1ccc2c(c1)c(=O)n(C)c(=O)n2C	nt	i	i	i
CCC1(c2ccc(F)cc2)NC(=O)N(CC(=O)Nc2ccc(S(N)(=O)=O)cc2)C1=O (stereo not drawn)	i	i	i	i
CN1C(=O)C(C)(C)N(C(=O)c2cccc([N+](=O)[O-])c2)c2ccccc21	i	?	i	i
CC(C)(C)n1ncc2c(=O)n(CC(=O)N3CCCc4ccccc43)cnc21	i	1.85µM	i	i
CC(C)CNC(=O)COC(=O)c1c2c(nc3ccccc13)/C(=C/c1cccs1)CC2	?	?	i	?
CN(C(=O)c1c[nH]c(=O)cc1C(F)(F)F)c1ccc(Cl)cc1	?	?	i	i
